Screens as filed in PubChem BioAssay.
An excerpt weighted towards active compounds, which were near 3.6% of everything screened.
mHTT CaM bind: inhibitors of human mutant huntingtin-calmodulin interaction; P42858; inhibition, % at 15 µM; 3.6% of 190,000 active; AlphaScreen His-mHTT/GST-CaM binding, luminescence; AID 1671202
Pf apPOL inh: Pf-apPOL DNA polymerase inhibition. inhibition, % at 10 µM. Recombinant Pf-apPOL, molecular beacon fluorescence, 1.5 h. AID 1794808. 0.25% of 210,000 active
Large screens that a line does not name were inactive. Rule as the data show it: active = inhibition above about 50%; inactive = the rest.

CCN1c2cc(C)ccc2-n2cccc2C12CCN(C(=O)Nc1ccc(F)cc1)CC2	none
COc1ccc(C2=NN3C(C2)c2ccccc2OC32CCCCC2)cc1 (stereo unspecified)	none
COc1cccc(C2CC(c3ccc(Cl)cc3)=NC3(CCN(C(C)=O)CC3)N2)c1O (stereo unspecified)	mHTT CaM bind 58
Cc1cccc(-n2nc3c(c2NC(=O)c2ccco2)CSC3)c1C	mHTT CaM bind 60
O=c1/c(=C/c2ccccc2O)sc2n1CN(c1ccc(Cl)cc1)CN=2	Pf apPOL inh 51.3
COCCN=C1Nc2ccccc2NC12CCCN(C(=O)Cc1ccc(Cl)cc1)C2 (stereo unspecified)	mHTT CaM bind 100
O=C(NCC1CCN(c2cc(-c3ccccn3)[nH]n2)CC1)c1ccc2c(c1)OCO2	none
Cc1ccc(NC(=O)N2CC3CC(NS(C)(=O)=O)C2C3)c(C)c1 (stereo unspecified)	none
Oc1ccc(C2CC(c3ccccc3O)=NN2)cc1 (stereo unspecified)	mHTT CaM bind 96
CC(C)CN1CCN(C(=O)C2CCc3sc(C(=O)N4CCCC4)cc3C2)CC1 (stereo unspecified)	none
NC(=S)NN=Cc1ccccc1	none (no result: mHTT CaM bind)
CC(=O)CC1c2cc(F)ccc2C=C(c2ccsc2)N1c1ccc(C#Cc2cncn2C)cc1 (stereo unspecified)	mHTT CaM bind 75
O=C1OC(c2cc(F)c(F)cc2Cl)=N/C1=C\c1cccs1	none
COc1ccc(C(c2ccc(OC)cc2)c2ccccc2C(=O)O)cc1	none
Cc1cc(C)n(C(=O)C2CCCN2S(=O)(=O)c2ccccc2)n1 (stereo unspecified)	none
Cc1ccc(NC(=O)N2CCC(n3cnc4ccc(Cl)cc4c3=O)CC2)cc1C	none
Cc1nc(-c2cn(C(C)C)c3ncccc23)sc1C(=O)Nc1ccc(F)cc1	mHTT CaM bind 100.3
Cc1cc(C(=O)Nc2ccc(NC(=O)c3ccccc3)cc2)ccc1[N+](=O)[O-]	none
Cc1ccccc1Cn1cc(SCC(=O)NCc2ccco2)c2ccccc21	mHTT CaM bind 86
O=C(CCS(=O)(=O)c1ccc(Br)s1)Nc1ccc(F)cc1Cl	none
Cc1cc(C)c(C)c(S(=O)(=O)N2CCN(C)CC2)c1C	none
Cc1ccc(-n2c(SCC(=O)NCc3ccco3)nc3c(c2=O)SCC3)cc1	none
O=C(CCCOc1ccc(Cl)cc1)Nc1nccs1	Pf apPOL inh 52
COCC(C)NC(=O)C(c1ccccc1)c1ccccc1 (stereo unspecified)	none
O=C1C=CC(=O)N1c1cc(Sc2ccc(F)cc2)cc([N+](=O)[O-])c1	mHTT CaM bind 85
Cc1ccc(Cl)cc1NC(=O)CC(NCCCOC(C)C)C(=O)O (stereo unspecified)	none
Cc1cccc(-c2cc(C(=O)N3CCCCC3)c3ccccc3n2)c1	none
O=C(NC1CCCCC1)C1CC(=O)N(CCc2c[nH]c3ccc(Cl)cc23)C1 (stereo unspecified)	none
Cc1ccccc1C(=O)N1CCCC1COc1ccc(C(=O)NC(C)C)cc1 (stereo unspecified)	none
Cc1ccccc1Nc1nccc(C2CCCN(C(=O)Cc3cccs3)C2)n1 (stereo unspecified)	none
CCN1c2ccc(C)cc2C(=O)NC12CCN(C(=O)c1ccc3c(c1)OCO3)CC2	none
CCN(CC)CCNC(=O)CN1C(=O)/C(=C/c2cccc(Cl)c2)Sc2ccccc21	none
COc1ccc(NS(=O)(=O)c2ccc(S(=O)(=O)c3ncc(C(F)(F)F)cc3Cl)s2)cc1	none (no result: mHTT CaM bind)
Cc1ccccc1NS(=O)(=O)c1ccc2[nH]cc(C(=O)N(C)Cc3ccccc3)c(=O)c2c1	none
CCCCNc1ncnc2c1c(-c1ccccc1)cn2-c1ccccc1	none
C#CCOc1ccc(/C=C2\C(=O)ON=C2C)cc1OC	none
CCOc1cc(-c2ccc(O)c(O)c2)cc(=O)c2c(C)oc(C)c12	none
COc1ccc(C2C=C(c3ccc(Cl)cc3)Nc3nc(CCCO)nn32)cc1OC (stereo unspecified)	mHTT CaM bind 52.0
Cc1ccc(-n2nc3cc(N)c(Cl)cc3n2)cc1	mHTT CaM bind 59
CC(C)(C)NCC(O)COc1ccc(C23CC4CC(CC(C4)C2)C3)cc1 (stereo unspecified)	mHTT CaM bind 100
CCCCN(C)CCCNC(=O)CCC(=O)N1CCCn2nc(C)cc21	none
COc1ccc(C(=O)C[n+]2cc(Br)cc3ccccc32)cc1[N+](=O)[O-]	none
COc1ccc(CNS(=O)(=O)c2ccc3[nH]c4c(c3c2)CCCCC4)cc1	mHTT CaM bind 97
CC(=O)c1ccc(-c2cccc([C@H]3[C@@H]4C=CCC[C@@]4(C)C(=O)N3Cc3ccccc3)c2)cc1	mHTT CaM bind 84.9
CCCCOc1ccc(C(=O)Oc2cc(C)[nH]c(=O)c2[N+](=O)[O-])cc1	none
O=C(Nc1ccc2cn[nH]c2c1)c1ccc([N+](=O)[O-])o1	none
Cc1cc(C)c2oc(=O)n(C3CCN(C(=O)COc4ccccc4)CC3)c2c1	mHTT CaM bind 73
COc1ccc(C(=O)CC(c2ccc(C)o2)S(=O)(=O)c2ccc(C)cc2)cc1 (stereo unspecified)	none
C[N+]1(CC(O)COc2ccc(C34CC5CC(CC(C5)C3)C4)cc2)CCCC1 (stereo unspecified)	mHTT CaM bind 52
Cc1ccc(C(=O)Nc2cccnc2)o1	none
CCN1CCn2cc(C(=O)N3CCN(c4cccc(Cl)c4)CC3)nc2C1	mHTT CaM bind 52.7
CCc1nnc(NC(=O)CSc2ncccn2)s1	none
O=c1c2c(ncn2Cc2ccccc2)n(-c2ccccc2)c(=O)n1C1CCCC1	none
O=C1CCCC2=C1C(c1ccc(F)cc1)c1c(nc(SCc3ccccc3F)[nH]c1=O)N2 (stereo unspecified)	none
Nc1ccc(Nc2ccc([N+](=O)[O-])cc2)cc1	mHTT CaM bind 52
COc1cccc(C(=O)Nc2c3c(nn2-c2ccc(C)cc2C)CSC3)c1OC	mHTT CaM bind 50
CCc1cc2c3c(c1)C(C)=CC(C)(C)N3C(=O)C2=O	mHTT CaM bind 72
O=c1cc(CO)oc(C(Nc2ncccn2)c2ccc(F)cc2)c1O (stereo unspecified)	none
CC12CCC(C1)C(C)(C)C2OCC(O)CN1CCN(c2cccc(C(F)(F)F)c2)CC1 (stereo unspecified)	mHTT CaM bind 65
COc1cc(NC(=O)c2nc(C)oc2C)cc(OC)c1	none
Cc1ccc(NC(=O)c2ccc(-c3ccccc3)cc2)nc1	none
Cc1cccc(C(=O)N2CCC(=O)N([C@H](COCc3ccc(Cl)cc3)Cc3ccccc3)CC2)c1	mHTT CaM bind 99.0
Cc1ccc(C2=NN(CCC(=O)NCCN(C)Cc3ccccc3)C(=O)CC2)cc1	none
CCOc1ccc(CN2CCc3nc(Nc4cc(OC)cc(OC)c4)ncc3C2)cc1	none
Cc1ccc(-c2cncc(C(=O)Nc3ccc4c(c3)OCCO4)c2)cc1	mHTT CaM bind 54.1
Cc1ncsc1CN1CCC(c2nc(-c3ccccc3)no2)C1 (stereo unspecified)	none
O=C(CSc1cn(Cc2ccccc2Cl)c2ccccc12)N1CCCCC1	mHTT CaM bind 53.0
COc1ccc(O)c(C2Oc3ccccc3C3CC(c4cccs4)=NN32)c1 (stereo unspecified)	none
COc1ccc(C2CC(c3ccc(Cl)cc3)Nc3nc(N)nn32)cc1OC (stereo unspecified)	none
O=C(Cc1c(F)cccc1Cl)Nc1nnc(C2CC(=O)N(c3ccccc3)C2)o1 (stereo unspecified)	mHTT CaM bind 64
Cc1ccc(Nc2nccc(C3CCCN(C(=O)C4CCC4)C3)n2)cc1 (stereo unspecified)	none
NNC(=O)c1nc(COc2ccccc2Cl)no1	none (no result: mHTT CaM bind)
